From PubChem
Sfp inh – inhibitors of Bacillus subtilis Sfp phosphopantetheinyl transferase | Potency, µM, inactives show largest response in the series, negative = inhibition, hits mostly inhibitors | Biochemical Sfp PPTase activity, qHTS | 310,000 tested, 3.5% active | Q9F4F7 | AID 1490;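 note: the enzyme is Sfp with the accession as filed and its product quenches rhodamine fluorescence; potency is the fitted concentration of half-maximal effect; 0% = enzyme reaction without inhibitor and -100% = no enzyme wells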
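Reaction rates are the 30-min fluorescence difference (ex 525, em 598 nm) in wells containing 15 nM Sfp, 5 uM rhodamine-CoA and 12.5 uM BHQ-2-YbbR at pH 7.6 with 10 mM MgCl2.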
Tau fibril ThT – inhibitors of human tau fibril formation, thioflavin T binding | Potency, µM (doses to about 57.4 µM), for inactives: top-dose activity, negative = inhibition, most hits filed as inhibitors | recombinant tau K18 P301L, heparin-induced fibrillization, ThT fluorescence | P10636 | 270,000 tested, 2.1% active; note: potency is the fitted concentration of half-maximal effect; nearly all actives have a fitted effect of over 55% in size
Target sequence (P10636 561-689 P618L limits assumed): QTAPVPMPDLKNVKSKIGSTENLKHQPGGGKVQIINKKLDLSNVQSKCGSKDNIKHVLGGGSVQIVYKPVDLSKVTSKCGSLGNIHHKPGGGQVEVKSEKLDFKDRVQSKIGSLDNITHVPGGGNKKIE
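Aggregation was driven by heparin (20 uM final) acting on recombinant tau […] bearing P301L in 100 mM sodium acetate pH 7; fibrils were detected with Thioflavin T.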
Coupling enz – coupling enzyme interference in Giardia aldolase counter-screen | coupling enzyme system counterscreen, AmpLite Red fluorescence | activity change, negative = inhibition, % at 58.2 µM, hits read low | 290,000 tested, 0.67% active; in the data active = activity change below about -30%
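Compounds tested against the coupling enzymes alone at 57.5 uM final; readout was AmpLite Red fluorescence (525/598 nm) after 20 min at RT.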
Tau FP inhib – blocks human tau fibril formation measured by polarization. K18 P301L tau heparin fibrillization, Alexa594 FP, 6 h. Potency, µM (highest dose often 57.7 µM), without a hit: at the top dose activity, negative = inhibition, usual class: inhibitors. 280,000 tested, 0.39% active. P10636; note: potency is the fitted concentration of half-maximal effect; nearly all actives have a fitted effect of over 55% in size
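Compound effects on tau fibrillization are measured by Alexa 594 fluorescence polarization (ex 555, em 632 nm). K18 P301L tau is used at 15 uM with 0.24 uM labeled tracer, and 20 uM heparin induces aggregation over 6 hr at 37 C.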
Tau fluor counter – counter-screen for tau fibril formation inhibitors; tau K18 P301L (four-repeat tau fragment) Alexa594 fluorescence, heparin fibrillization; Potency, µM (titrated, usually from 57.7 µM), for inactives: at the top dose activity change, negative = decrease; AID 1463; 280,000 tested, 0.93% active; note: potency is the fitted concentration of half-maximal effect; nearly all actives have a fitted effect of over 55% in size
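Human K18 P301L tau (15 uM unlabeled plus 0.24 uM Alexa 594-labeled, final) in 100 mM sodium acetate pH 7 was mixed with compound and 20 uM heparin and incubated 6 hr at 37 C.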
G9a inh – blocks human histone lysine methyltransferase G9a | G9a H3K9 monomethylation, AlphaScreen, 2 h | Potency, µM (top dose mostly 102 µM), inactives show at the top dose activity, negative = inhibition, actives largely listed as inhibitors | 350,000 tested, 8.8% active | AID 504332; note: potency is the fitted concentration of half-maximal effect; nearly all actives have a fitted effect of over 75% in size
Target sequence (Q96KQ7 913-1193 limits assumed): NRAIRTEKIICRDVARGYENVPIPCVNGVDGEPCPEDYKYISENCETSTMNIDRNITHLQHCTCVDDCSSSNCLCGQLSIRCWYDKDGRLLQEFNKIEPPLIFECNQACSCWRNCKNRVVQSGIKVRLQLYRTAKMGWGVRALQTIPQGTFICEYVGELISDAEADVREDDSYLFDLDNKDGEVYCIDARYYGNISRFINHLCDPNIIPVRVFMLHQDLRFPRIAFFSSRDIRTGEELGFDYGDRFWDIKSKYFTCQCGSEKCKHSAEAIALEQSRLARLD
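AlphaScreen detection with an anti-monomethyl H3K9 antibody quantified product after a 2 h room-temperature reaction containing 500 nM biotinylated H3K9 peptide, 20 µM SAM and 20 nM enzyme, which had been preincubated 15 min with compound.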
* hit, by the source's call; ? = inconclusive; / = not tested or not shown; [ ] = another dose, or the depositor's remark. Only some compounds are listed: those with a hit (about 11% of all), similar ones and a draw of the others. Unless noted, calls come from the whole dose curve; as a rule, active = well fitted curve in the direction sought with a large enough effect; inconclusive = small, poorly fitted or top-dose-only effect, or another doubt; inactive = no such curve, though single readings can be large; an effect the other way counts as inactive or inconclusive. Unless noted, % is set by controls: 0 for no effect and ±100 for the full control effect.

SMILES	Sfp inh	Tau fibril ThT	Coupling enz	Tau FP inhib	Tau fluor counter	G9a inh
Cn1c(C(=O)NCCCN2CCOCC2)cc2c(=O)n(C)c3ccccc3c21	-8.7%	-12.8%	-0.2	3.2%	-3.0%	?
CC(=O)CSc1nnc(CN2C(=O)CSc3ccc(C(F)(F)F)cc32)n1C	-4.5%	-1.0%	1.8	-4.4%	-4.4%	44.7µM*
CC(C)CC(NC(=O)C1CCC(C)CC1)C(=O)OCC(=O)c1ccc(Cl)cc1 (centres undefined)	/	-3.4%	/	-5.9%	-4.8%	-37.1%[59 µM]
Cc1ccc(C)c(NC(=O)C(=O)NCC2CCCN2S(=O)(=O)c2cccs2)c1 (centres undefined)	/	/	/	/	/	3.1%
COc1ccc(-n2c(O)c(C=Nc3ccccc3)c3ccccc3c2=O)cc1	2.4%	-4.6%	2.4	-5.6%	-10.8%	-41.7%
Cc1ccc(N)c(Cl)c1	10.7%	/	-3.0	/	/	/
COc1ccc(CN(Cc2ccccn2)S(=O)(=O)c2ccc(-n3cnnn3)c(OC)c2)cc1	3.6%	-6.7%	-0.4	-2.7%	-15.7%	50.1µM*
O=C(COC(=O)c1ccc(O)cc1)Nc1cc(S(=O)(=O)N2CCOCC2)ccc1Cl	/	/	/	/	/	8.0%[12.7 µM]
COC(=O)c1cc(-c2ccc3c(c2)OCO3)nc2ccccc12	-22.2%	-15.4%	1.4	-9.8%	?	327.4%
Cc1ccc(C)c(NC(=O)CSc2ccc(-c3ccco3)nn2)c1	14.1µM*	?	2.4	-10.4%	-21.3%	-13.8%[59 µM]
NC(=O)CC(NC(=O)Cc1cccc2ccccc12)c1ccc(NCCCN2CCCC2=O)c([N+](=O)[O-])c1 (centres undefined)	12.0%	/	-1.0	/	/	70.8µM*
O=C(O)Cc1sc(Nc2ccccc2)nc1-c1cccs1	50.1µM*	?	6.9	3.0%	?	-0.3%[12.7 µM]
COc1ccc(-n2c(=O)/c(=C\c3cccs3)s/c2=C(/C#N)C(=O)N2CCN(C)CC2)cc1	4.9%	-12.0%	1.7	-5.1%	-10.2%	50.1µM*
O=S(=O)(Nc1ccc(S(=O)(=O)N2CCCCCC2)cc1)c1cccs1	10.5%	0.3%	8.4	7.8%	0.1%	7.0%[12.7 µM]
CCCCNc1nc2c(S(=O)(=O)c3ccc(Cl)cc3)nnn2c2ccsc12	/	15.1%	/	-18.0%	-5.5%	-0.9%[59 µM]
CC1CCN(CCCn2c(=S)[nH]c3c(sc4ccc([N+](=O)[O-])cc43)c2=O)CC1	56.2µM*	?	-2.1	-5.0%	-14.7%	39.8µM*
Cc1cccc(C)c1NC(=O)CN(C)CC(=O)Nc1cc(Cl)ccc1C#N	-6.5%	-10.4%	-0.2	0.9%	-7.2%	-22.6%
COc1ccc(NC(=O)c2c(NC(=O)c3cccc(C)c3)sc3c2CCC3)cc1	/	-1.4%	/	3.9%	-7.3%	-18.2%[59 µM]
Cc1ccccc1-n1nc2c(c1NC(=O)c1cc3ccccc3o1)CS(=O)(=O)C2	/	/	/	/	/	44.7µM*
O=[N+]([O-])c1cc(C(F)(F)F)ccc1N1CCCC(O)C1 (centres undefined)	19.0%	-7.0%	2.3	-1.0%	-1.2%	?
CCOc1ccc(NC(=O)Cn2cc(C(=O)c3ccc(OC)cc3)c(=O)c3cc4c(cc32)OCO4)cc1	/	?	/	-3.9%	-24.8%	-27.4%[59 µM]
Cc1ccc(-c2cc(-c3ccc(C)o3)nc(N)c2C#N)cc1	12.6µM*	?	-5.3	1.2%	-17.7%	2µM*
CCc1n[nH]c(=S)n1/N=C/c1cc(Br)c(OC)cc1OC	-18.9%	?	11.2	3.4%	-16.6%	2.51µM*
COc1ccc(NC(=O)c2cc3cccc(OC)c3oc2=Nc2ccc(C(=O)O)cc2)cc1OC	6.8%	14.1µM*	0.0	?	?	39.8µM*
Oc1cccc(C(=S)N2CCC(Cc3ccccc3)CC2)c1	35.5µM*	/	-1.6	/	/	11.2µM*
COc1ccc([N+](=O)[O-])cc1NS(=O)(=O)Cc1ccccc1	13.5%	/	1.7	/	/	-6.2%
Cc1ccc(CN=c2c([N+](=O)[O-])nn(-c3cccc(C)c3)n2O)cc1	10.9%	?	2.9	2.3%	-14.7%	-2.8%
Cc1ccc(SC(CC(=O)c2ccc(F)cc2)C(=O)O)cc1 (centres undefined)	50.1µM*	/	5.8	/	/	?
